PMC7862700, “An all-to-all approach to the identification of sequence-specific readers for epigenetic DNA modifications on cytosine”

Key:
Assay in all cases: DAPPL (digital affinity profiling via proximity ligation, sequencing); 10 mM Tris-HCl pH 7.5, 50 mM NaCl, 1 mM DTT, 4% glycerol, room temperature, 30 min; GST-TFs on glutathione beads, 16-mer random dsDNA library, 0.1% formaldehyde crosslink after washing; high values mean tight binding
FEV = target: T1, FEV (Homo sapiens, UniProt Q99581 1-238); details: protein: recombinant; tags: N-terminal GST; dsDNA, one strand shown
T1 sequence: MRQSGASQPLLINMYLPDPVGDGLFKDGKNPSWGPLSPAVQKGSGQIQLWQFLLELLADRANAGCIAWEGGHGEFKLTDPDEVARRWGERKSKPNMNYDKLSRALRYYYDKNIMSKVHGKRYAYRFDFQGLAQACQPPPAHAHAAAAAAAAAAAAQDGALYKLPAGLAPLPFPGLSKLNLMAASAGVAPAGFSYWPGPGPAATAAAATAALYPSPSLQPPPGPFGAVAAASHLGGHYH
Procedure, shortened: (§1)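 Human transcription factors were made in yeast as GST fusions, captured on glutathione beads and barcoded with DNA. With a tag-only sample included, the pool was incubated with 200 nmole of a random double-stranded 16-mer DNA library in Tris/NaCl/DTT/glycerol buffer at room temperature for 30 min, then crosslinked with 0.1% formaldehyde after washing, ligated by proximity, amplified and sequenced. For binding signal, each hexamer's read frequency for a factor is divided by its frequency for the tag-only sample.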

ETV5 = ETV5 (Homo sapiens, UniProt P41161 1-510); details: protein: recombinant; tags: N-terminal GST; dsDNA, one strand shown
Procedure, shortened: as §1

HSF1 = HSF1 (Homo sapiens, UniProt Q00613 1-529); details: protein: recombinant; tags: N-terminal GST; chain copies: 3; dsDNA, one strand shown
Procedure, shortened: as §1

SPIC = target: T2, SPIC (Homo sapiens, UniProt Q8N5J4 1-248); details: protein: recombinant; tags: N-terminal GST; dsDNA, one strand shown
T2 sequence: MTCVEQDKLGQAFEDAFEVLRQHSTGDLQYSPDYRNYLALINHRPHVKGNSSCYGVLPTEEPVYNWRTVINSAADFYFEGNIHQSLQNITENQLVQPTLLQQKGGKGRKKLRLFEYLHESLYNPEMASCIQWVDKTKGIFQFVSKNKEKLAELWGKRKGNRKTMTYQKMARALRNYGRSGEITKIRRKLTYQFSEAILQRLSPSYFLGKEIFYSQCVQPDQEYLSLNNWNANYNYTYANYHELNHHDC
Procedure, shortened: as §1

ELF4 = ELF4 (Homo sapiens, UniProt Q99607 1-663); details: protein: recombinant; tags: N-terminal GST; dsDNA, one strand shown
Procedure, shortened: as §1

ELK4 = target: T3, ELK4 (Homo sapiens, UniProt P28324-2 1-405); details: protein: recombinant; tags: N-terminal GST; dsDNA, one strand shown
T3 sequence: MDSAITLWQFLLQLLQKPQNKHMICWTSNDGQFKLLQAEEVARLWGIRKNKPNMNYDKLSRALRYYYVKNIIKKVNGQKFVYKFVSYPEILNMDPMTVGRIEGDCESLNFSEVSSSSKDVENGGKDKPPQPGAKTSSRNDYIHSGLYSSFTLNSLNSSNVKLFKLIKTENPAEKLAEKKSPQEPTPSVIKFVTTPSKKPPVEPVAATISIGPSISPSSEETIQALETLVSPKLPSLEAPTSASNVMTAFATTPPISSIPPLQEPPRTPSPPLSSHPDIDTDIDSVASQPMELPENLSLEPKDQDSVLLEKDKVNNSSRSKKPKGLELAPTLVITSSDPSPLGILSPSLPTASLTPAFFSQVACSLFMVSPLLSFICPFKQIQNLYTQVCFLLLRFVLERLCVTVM
Procedure, shortened: as §1

ETV2 = target: T4, ETV2 (Homo sapiens, UniProt O00321 1-342); details: protein: recombinant; tags: N-terminal GST; dsDNA, one strand shown
T4 sequence: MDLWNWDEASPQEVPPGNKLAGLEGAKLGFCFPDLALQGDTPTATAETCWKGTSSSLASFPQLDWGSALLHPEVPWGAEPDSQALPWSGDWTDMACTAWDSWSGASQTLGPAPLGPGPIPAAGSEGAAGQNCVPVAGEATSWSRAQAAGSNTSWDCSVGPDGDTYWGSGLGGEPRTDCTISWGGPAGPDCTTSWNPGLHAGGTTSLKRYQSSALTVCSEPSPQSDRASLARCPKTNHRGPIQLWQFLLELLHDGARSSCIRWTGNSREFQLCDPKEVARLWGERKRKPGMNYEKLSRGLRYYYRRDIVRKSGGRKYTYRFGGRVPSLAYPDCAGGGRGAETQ
Procedure, shortened: as §1

ELF3 = target: T5, ELF3 (Homo sapiens, UniProt P78545 1-371); details: protein: recombinant; tags: N-terminal GST; dsDNA, one strand shown
T5 sequence: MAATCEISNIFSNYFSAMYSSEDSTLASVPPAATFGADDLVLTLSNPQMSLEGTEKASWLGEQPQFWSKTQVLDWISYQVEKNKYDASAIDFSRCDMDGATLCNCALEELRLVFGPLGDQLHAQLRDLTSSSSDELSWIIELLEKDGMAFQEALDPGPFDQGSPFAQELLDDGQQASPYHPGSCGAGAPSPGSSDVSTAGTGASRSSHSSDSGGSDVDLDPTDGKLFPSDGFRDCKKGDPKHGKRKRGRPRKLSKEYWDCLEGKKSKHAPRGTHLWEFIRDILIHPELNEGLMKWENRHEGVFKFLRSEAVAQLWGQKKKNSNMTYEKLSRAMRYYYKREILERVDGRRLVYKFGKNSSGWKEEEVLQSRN
Procedure, shortened: as §1

CRX = CRX (Homo sapiens, UniProt O43186 1-299); details: protein: recombinant; tags: N-terminal GST; dsDNA, one strand shown
Procedure, shortened: as §1

ETV1 = ETV1 (Homo sapiens, UniProt P50549 1-477); details: protein: recombinant; tags: N-terminal GST; dsDNA, one strand shown
Procedure, shortened: as §1

ERF = target: T6, ERF (Homo sapiens, UniProt P50548 1-548); details: protein: recombinant; tags: N-terminal GST; dsDNA, one strand shown
T6 sequence: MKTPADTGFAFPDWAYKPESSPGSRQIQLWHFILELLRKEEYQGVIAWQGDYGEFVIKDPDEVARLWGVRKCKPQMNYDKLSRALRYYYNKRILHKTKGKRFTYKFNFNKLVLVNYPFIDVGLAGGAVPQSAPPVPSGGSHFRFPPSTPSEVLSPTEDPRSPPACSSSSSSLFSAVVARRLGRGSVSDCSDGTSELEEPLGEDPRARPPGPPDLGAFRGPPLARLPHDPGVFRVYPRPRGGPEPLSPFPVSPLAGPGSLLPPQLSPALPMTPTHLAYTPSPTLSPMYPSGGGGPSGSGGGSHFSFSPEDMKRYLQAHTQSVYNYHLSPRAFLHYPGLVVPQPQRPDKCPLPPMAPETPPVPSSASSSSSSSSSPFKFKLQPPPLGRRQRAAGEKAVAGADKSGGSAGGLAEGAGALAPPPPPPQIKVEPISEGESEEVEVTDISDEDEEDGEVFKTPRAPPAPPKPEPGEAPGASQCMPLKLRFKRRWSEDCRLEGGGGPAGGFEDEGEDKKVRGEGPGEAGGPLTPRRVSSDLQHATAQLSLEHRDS
Procedure, shortened: as §1

ETV3L = target: T7, ETV3L (Homo sapiens, UniProt Q6ZN32 1-361); details: protein: recombinant; tags: N-terminal GST; dsDNA, one strand shown
T7 sequence: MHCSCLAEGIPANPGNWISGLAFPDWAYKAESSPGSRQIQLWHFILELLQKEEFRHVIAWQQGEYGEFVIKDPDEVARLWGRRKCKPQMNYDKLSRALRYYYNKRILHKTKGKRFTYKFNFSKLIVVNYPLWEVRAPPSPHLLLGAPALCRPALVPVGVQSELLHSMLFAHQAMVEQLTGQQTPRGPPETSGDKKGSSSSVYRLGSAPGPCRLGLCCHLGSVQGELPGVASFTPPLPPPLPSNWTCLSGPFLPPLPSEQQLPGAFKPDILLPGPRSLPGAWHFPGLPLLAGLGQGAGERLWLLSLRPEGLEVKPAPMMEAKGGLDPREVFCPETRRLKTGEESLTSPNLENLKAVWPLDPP
Procedure, shortened: as §1

ETS2 = target: T8, ETS2 (Homo sapiens, UniProt P15036 1-469); details: protein: recombinant; tags: N-terminal GST; dsDNA, one strand shown
T8 sequence: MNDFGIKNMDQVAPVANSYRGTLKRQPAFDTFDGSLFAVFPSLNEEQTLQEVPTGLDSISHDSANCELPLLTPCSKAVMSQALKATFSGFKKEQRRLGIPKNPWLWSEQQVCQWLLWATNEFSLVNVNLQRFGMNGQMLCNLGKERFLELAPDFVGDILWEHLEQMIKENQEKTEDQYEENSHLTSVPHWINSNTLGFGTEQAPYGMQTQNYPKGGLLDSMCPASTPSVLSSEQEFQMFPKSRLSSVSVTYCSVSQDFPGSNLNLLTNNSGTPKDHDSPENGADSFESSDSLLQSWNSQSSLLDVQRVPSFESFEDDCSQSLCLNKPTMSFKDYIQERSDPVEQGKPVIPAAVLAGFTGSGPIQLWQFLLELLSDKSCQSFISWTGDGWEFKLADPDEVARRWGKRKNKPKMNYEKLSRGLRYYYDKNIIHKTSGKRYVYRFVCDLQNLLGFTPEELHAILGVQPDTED
Procedure, shortened: as §1

SPDEF = target: T9, SPDEF (Homo sapiens, UniProt O95238 1-335); details: protein: recombinant; tags: N-terminal GST; dsDNA, one strand shown
T9 sequence: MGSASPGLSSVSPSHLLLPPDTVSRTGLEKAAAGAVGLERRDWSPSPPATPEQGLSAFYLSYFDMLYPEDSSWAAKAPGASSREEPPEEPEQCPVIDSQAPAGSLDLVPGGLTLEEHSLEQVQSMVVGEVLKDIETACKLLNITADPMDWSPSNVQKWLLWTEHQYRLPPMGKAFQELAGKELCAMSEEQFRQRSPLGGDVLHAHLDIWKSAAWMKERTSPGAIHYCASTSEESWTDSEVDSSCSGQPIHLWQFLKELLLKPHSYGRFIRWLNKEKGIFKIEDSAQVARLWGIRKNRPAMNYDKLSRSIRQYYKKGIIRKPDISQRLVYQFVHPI
Procedure, shortened: as §1

ETV7 = target: T10, ETV7 (Homo sapiens, UniProt Q9Y603 1-341); details: protein: recombinant; tags: N-terminal GST; dsDNA, one strand shown
T10 sequence: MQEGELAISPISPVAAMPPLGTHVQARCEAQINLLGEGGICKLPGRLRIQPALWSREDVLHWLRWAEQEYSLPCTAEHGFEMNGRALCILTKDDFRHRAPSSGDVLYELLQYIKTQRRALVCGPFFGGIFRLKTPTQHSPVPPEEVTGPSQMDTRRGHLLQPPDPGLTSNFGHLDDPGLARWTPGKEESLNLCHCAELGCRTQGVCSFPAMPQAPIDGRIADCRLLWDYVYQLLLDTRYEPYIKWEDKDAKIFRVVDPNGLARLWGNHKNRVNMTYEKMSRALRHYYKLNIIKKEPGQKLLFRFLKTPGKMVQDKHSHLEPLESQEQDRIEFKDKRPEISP
Procedure, shortened: as §1

ELF5 = target: T11, ELF5 (Homo sapiens, UniProt Q9UKW6-2 1-255); details: protein: recombinant; tags: N-terminal GST; dsDNA, one strand shown
T11 sequence: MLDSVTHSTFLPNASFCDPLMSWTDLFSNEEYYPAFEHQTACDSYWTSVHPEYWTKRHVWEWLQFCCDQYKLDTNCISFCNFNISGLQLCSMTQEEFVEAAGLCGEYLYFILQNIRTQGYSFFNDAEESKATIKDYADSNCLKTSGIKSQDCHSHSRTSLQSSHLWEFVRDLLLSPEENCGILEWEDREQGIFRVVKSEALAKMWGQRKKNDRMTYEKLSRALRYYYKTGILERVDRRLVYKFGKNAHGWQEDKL
Procedure, shortened: as §1

ETV3 = target: T12, ETV3 (Homo sapiens, UniProt P41162-2 1-143); details: protein: recombinant; tags: N-terminal GST; dsDNA, one strand shown
T12 sequence: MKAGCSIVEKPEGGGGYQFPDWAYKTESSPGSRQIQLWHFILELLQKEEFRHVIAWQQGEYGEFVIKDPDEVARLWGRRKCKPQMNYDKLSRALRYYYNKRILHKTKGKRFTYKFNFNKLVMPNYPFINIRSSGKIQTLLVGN
Procedure, shortened: as §1

ETV6 = ETV6 (Homo sapiens, UniProt P41212 1-452); details: protein: recombinant; tags: N-terminal GST; dsDNA, one strand shown
Procedure, shortened: as §1

Sequence of ETV5 (P41161 whole entry): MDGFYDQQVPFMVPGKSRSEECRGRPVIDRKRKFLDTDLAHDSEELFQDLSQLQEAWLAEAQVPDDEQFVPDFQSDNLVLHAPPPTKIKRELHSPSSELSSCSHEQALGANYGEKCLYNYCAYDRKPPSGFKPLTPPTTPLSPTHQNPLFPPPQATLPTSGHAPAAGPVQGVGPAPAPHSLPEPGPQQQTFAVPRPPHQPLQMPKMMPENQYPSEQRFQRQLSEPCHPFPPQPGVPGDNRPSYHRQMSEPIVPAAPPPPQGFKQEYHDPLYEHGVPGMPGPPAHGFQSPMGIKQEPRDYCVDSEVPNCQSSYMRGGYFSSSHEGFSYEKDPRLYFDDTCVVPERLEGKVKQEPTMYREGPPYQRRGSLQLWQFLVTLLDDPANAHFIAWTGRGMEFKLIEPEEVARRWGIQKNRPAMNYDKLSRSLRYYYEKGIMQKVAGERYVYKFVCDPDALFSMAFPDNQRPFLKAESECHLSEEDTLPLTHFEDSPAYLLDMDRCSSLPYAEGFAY
Sequence of ETV6 (P41212 whole entry): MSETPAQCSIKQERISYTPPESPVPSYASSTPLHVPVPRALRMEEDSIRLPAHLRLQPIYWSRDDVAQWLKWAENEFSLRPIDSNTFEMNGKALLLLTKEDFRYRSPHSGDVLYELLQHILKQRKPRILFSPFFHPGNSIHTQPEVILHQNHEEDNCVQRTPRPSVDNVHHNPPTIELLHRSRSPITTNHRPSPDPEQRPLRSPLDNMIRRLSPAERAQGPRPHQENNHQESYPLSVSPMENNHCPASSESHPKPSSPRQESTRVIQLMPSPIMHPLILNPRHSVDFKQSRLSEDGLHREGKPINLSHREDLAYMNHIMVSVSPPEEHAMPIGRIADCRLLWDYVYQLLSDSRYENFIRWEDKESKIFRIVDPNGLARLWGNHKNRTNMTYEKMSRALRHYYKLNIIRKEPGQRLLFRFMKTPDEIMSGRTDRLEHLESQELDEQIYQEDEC
Sequence of CRX (O43186 whole entry): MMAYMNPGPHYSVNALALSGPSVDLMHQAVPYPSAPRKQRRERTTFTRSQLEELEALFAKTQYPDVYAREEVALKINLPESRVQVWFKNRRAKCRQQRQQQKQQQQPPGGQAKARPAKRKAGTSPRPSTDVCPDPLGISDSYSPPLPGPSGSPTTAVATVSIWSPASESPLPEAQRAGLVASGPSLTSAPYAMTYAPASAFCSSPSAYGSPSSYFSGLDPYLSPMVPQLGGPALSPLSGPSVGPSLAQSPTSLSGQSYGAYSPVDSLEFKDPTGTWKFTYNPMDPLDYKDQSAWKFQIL
Sequence of HSF1 (Q00613 whole entry): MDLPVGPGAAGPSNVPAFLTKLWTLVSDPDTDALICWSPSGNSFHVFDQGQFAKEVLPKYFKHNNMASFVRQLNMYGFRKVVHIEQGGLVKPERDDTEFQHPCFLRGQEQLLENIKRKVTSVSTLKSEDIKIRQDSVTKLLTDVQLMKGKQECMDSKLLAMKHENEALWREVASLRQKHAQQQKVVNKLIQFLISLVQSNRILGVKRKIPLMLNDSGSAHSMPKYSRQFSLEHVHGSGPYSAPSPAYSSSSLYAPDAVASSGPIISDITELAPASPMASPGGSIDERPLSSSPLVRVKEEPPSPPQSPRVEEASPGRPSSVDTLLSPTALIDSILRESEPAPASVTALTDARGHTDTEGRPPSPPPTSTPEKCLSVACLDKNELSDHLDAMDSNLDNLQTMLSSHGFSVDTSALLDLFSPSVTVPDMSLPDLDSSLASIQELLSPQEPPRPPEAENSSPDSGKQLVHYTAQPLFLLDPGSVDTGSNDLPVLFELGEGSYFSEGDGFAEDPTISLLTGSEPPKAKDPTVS
Sequence of ETV1 (P50549 whole entry): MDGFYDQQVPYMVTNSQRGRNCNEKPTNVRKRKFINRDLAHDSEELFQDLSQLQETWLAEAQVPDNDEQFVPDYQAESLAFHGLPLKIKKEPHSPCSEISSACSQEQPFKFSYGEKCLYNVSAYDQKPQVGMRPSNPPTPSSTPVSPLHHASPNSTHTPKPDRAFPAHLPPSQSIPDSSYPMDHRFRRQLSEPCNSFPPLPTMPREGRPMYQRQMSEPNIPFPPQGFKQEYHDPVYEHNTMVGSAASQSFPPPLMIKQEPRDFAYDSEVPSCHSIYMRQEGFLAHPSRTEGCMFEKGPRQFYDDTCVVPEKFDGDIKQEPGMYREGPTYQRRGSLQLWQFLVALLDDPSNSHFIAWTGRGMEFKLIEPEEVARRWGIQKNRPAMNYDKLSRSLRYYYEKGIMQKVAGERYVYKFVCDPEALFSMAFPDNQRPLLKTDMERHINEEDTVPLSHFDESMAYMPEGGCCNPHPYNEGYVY
Sequence of ELF4 (Q99607 whole entry): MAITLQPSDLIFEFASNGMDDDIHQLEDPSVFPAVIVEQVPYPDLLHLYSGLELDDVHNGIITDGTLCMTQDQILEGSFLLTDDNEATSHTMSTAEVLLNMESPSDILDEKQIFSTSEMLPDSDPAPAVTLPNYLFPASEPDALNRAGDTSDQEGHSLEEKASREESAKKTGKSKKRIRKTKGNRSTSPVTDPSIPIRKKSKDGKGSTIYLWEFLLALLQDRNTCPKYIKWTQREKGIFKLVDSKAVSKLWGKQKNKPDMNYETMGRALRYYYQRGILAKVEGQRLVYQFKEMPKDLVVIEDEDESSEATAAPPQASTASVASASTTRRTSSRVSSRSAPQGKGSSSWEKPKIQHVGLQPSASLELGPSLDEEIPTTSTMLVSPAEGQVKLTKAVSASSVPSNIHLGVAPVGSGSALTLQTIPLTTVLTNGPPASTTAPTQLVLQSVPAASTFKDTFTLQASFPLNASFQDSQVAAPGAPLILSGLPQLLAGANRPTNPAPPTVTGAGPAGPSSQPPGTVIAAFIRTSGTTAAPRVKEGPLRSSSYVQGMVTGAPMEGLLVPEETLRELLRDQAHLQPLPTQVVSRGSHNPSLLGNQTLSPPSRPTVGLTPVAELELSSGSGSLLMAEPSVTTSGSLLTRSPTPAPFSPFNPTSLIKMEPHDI

Sequence: CTATTC
- binding signal (FEV): 1.28 fold enrichment (6-mer frequency, TF over GST control)
- binding signal (ETV5): 1.35 fold enrichment (6-mer frequency, TF over GST control)
- binding signal (HSF1): 1.57 fold enrichment (6-mer frequency, TF over GST control)
- binding signal (SPIC): 1.49 fold enrichment (6-mer frequency, TF over GST control)
- binding signal (ELF4): 1.26 fold enrichment (6-mer frequency, TF over GST control)
- binding signal (ELK4): 1.32 fold enrichment (6-mer frequency, TF over GST control)
- binding signal (ETV2): 1.37 fold enrichment (6-mer frequency, TF over GST control)
- binding signal (ELF3): 1.38 fold enrichment (6-mer frequency, TF over GST control)
- binding signal (CRX): 1.16 fold enrichment (6-mer frequency, TF over GST control)
- binding signal (ETV1): 1.28 fold enrichment (6-mer frequency, TF over GST control)
- binding signal (ERF): 1.33 fold enrichment (6-mer frequency, TF over GST control)
- binding signal (ETV3L): 1.4 fold enrichment (6-mer frequency, TF over GST control)
- binding signal (ETS2): 1.32 fold enrichment (6-mer frequency, TF over GST control)
- binding signal (SPDEF): 1.41 fold enrichment (6-mer frequency, TF over GST control)
- binding signal (ETV7): 1.34 fold enrichment (6-mer frequency, TF over GST control)
- binding signal (ELF5): 1.29 fold enrichment (6-mer frequency, TF over GST control)
- binding signal (ETV3): 1.33 fold enrichment (6-mer frequency, TF over GST control)
- binding signal (ETV6): 1.4 fold enrichment (6-mer frequency, TF over GST control)
